For 30 compounds, Potency, outcome and max response results are on record in PubChem BioAssay (NCATS).

Assay [1] has as its target Tyrosine-protein kinase Yes (Homo sapiens) (UniProt P07947). The assay can be described thus: qHTS for small molecule inhibitors of Yes1 kinase: Primary Screen (AID 686947). Also: nearly all actives have a fitted effect of over 60% in size. Also: potency is read from the fitted curve at half-maximal effect. In short, it runs like this: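 ADP-Glo luminescence readout; final 4 nM Yes1, 0.1 mM ATP, 0.3 mg/mL poly(E4Y), Tris pH 7.5, MgCl2, DTT, Brij-35. 20 min compound preincubation, 60 min reaction at RT. Normalized to DMSO wells with and without enzyme.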

Assay [2] is described as follows: qHTS for small molecule inhibitors of Yes1 kinase: Counter Assay (AID 686950).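 Also: no kinase present so only ADP-Glo detection of a fixed ADP amount is tested; luminescence from ADP-Glo reporting ADP in a fixed ATP and ADP mixture; series mostly up to about 77 µM; 0% = DMSO wells with ATP plus ADP and -100% = ATP-only wells without ADP.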 In short, it runs like this: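 Enzyme-free ADP-Glo interference check: compounds were preincubated 20 min in buffer, then an ATP/ADP mix (0.08 mM ATP, 0.02 mM ADP final) was added for 60 min at room temperature before two-step ADP-Glo luminescence detection.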
Assay [3] is described as follows: qHTS Assay for Identifying Gametocytocidal Compounds (AID 743244). Also: potency is read from the fitted curve at half-maximal effect.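 As to max response: % is scaled to controls: 0 for no effect and ±100 for the full control effect; actives lower the fluorescent signal which means gametocytes are killed.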 To be noted: P. falciparum 3D7 stage III-V gametocytes, alamarBlue, 72 h; max response: active compounds read low. The method in brief:
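Stage III–V gametocytes of P. falciparum 3D7 were seeded at 20,000 cells/well onto pre-dispensed compounds. After 72 h, 37 °C, 5% CO2, alamarBlue was added for another 24 h.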

Assay [4] is described as follows: qHTS for compounds that reverse cellular toxicity of Amyloid beta (A-beta) peptide in yeast: LOPAC Validation Assay (AID 720559).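 Also: plate controls were DMSO for no effect and equimolar ferric chloride plus clioquinol rescue for full effect.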 In short, it runs like this: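 Yeast cells expressing toxic A-beta were combined with pinned compounds in growth medium and incubated 48 hr at 30 C. Growth was read as absorbance at 600 nm and normalized to DMSO and to an equimolar FeCl3/clioquinol positive control.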

Assay [5] in a line: qHTS for Activators of Parkin Expression: LOPAC Validation Assay (NLuc Reporter) (AID 720572;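 also: 0% = DMSO and 100% = positive control compound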). In short, it runs like this:
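Neuronal line stably carrying a FLuc/NLuc coincidence reporter under the Parkin promoter, seeded 24 h, then dosed in 7-point series for 24 h at 37 C. NLuc luminescence read after FLuc; normalized to DMSO and positive control (100%).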

Assay [6] in a line: qHTS for Activators of Parkin Expression: LOPAC Validation Assay (FLuc Reporter) (AID 720573;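 also: 0% = DMSO and 100% = positive control compounds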). In short, it runs like this: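 Neuronal cell line stably carrying FLuc/NLuc coincidence reporter under Parkin promoter; cells plated 24 h, then compounds added in 7-point dose response for 24 h at 37 C. FLuc luminescence read; normalized to DMSO and positive control (100%).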
The target of assay [7] is T1, Hexokinase-4 (Homo sapiens) + Glucokinase regulatory protein (Homo sapiens) (UniProt P35557+Q14397). The assay can be described thus: qHTS assay for inhibitors of recombinant human GCK-GKRP interaction: Diaphorase-coupled assay (AID 743205). In short, it runs like this:
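GST-GCK (10 nM) with FLAG-GKRP (10 nM), 5 mM glucose and 0.4 mM ATP in pH 7.6 Hepes; compounds preincubated 20 min with substrate. G6PDH/diaphorase coupling converts resazurin to resorufin, read kinetically (ex 525/em 590 nm) for 30 min.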

The target of assay [8] is T1, Hexokinase-4 (Homo sapiens) + Glucokinase regulatory protein (Homo sapiens). The assay can be described thus: qHTS assay for inhibitors of recombinant human GCK-GKRP interaction: HTRF assay (AID 743207).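 Also: 0% = DMSO with GCK present and -100% = DMSO wells lacking GCK.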 The method in brief: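 GST-GCK and FLAG-GKRP (5 nM each) were combined with 2 uM S6P in pH 7.1 Hepes/MgCl2/KCl/DTT buffer, then compound and anti-FLAG XL665/anti-GST K antibodies were added. After 60 min at room temperature, HTRF 665/615 nm emission was read.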

Structures are written as SMILES. Several values for one entry are separate records, joined by “and”; a condition that tells them apart may be missing. Identical values can stand only once. Unmarked numbers belong to inactive results. Inconclusive results are not listed. Activity calls are given as the source filed them. Calls follow the shape of the dose curve; as a rule, active = well fitted curve in the direction sought with a large enough effect; inconclusive = small, poorly fitted or top-dose-only effect, or another doubt; inactive = no such curve, though single readings can be large; an effect the other way counts as inactive or inconclusive.

Sequence of Tyrosine-protein kinase Yes (Homo sapiens) (P07947 whole entry, looked up): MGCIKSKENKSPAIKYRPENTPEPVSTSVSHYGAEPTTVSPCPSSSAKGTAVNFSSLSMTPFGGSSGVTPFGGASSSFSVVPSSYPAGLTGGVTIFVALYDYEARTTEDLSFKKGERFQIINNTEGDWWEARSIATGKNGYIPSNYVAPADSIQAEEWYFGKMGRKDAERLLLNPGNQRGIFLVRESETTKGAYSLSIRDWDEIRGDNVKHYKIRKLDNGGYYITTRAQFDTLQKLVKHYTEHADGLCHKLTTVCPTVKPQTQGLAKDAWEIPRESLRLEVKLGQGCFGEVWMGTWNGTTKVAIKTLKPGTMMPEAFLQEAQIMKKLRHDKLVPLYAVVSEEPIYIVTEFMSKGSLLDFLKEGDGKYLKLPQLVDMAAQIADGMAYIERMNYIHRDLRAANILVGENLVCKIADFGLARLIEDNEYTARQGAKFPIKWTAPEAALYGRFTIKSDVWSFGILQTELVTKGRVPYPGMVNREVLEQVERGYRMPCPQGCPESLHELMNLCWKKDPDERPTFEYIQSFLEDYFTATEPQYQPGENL
T1 sequence (P35557 whole entry, looked up): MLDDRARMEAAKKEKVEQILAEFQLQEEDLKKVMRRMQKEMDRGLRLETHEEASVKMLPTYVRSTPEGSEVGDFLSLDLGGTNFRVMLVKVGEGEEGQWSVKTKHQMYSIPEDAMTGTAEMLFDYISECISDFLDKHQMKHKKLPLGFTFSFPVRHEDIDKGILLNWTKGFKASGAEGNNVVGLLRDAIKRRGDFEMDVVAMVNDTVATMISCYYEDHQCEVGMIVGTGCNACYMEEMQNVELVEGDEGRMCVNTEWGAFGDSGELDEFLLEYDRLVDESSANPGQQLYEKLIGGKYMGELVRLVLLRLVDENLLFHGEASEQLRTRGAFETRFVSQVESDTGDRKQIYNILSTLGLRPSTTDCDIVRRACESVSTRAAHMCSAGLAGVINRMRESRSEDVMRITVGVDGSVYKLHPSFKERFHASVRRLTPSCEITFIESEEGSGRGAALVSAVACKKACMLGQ
T1 sequence (Q14397 whole entry, looked up): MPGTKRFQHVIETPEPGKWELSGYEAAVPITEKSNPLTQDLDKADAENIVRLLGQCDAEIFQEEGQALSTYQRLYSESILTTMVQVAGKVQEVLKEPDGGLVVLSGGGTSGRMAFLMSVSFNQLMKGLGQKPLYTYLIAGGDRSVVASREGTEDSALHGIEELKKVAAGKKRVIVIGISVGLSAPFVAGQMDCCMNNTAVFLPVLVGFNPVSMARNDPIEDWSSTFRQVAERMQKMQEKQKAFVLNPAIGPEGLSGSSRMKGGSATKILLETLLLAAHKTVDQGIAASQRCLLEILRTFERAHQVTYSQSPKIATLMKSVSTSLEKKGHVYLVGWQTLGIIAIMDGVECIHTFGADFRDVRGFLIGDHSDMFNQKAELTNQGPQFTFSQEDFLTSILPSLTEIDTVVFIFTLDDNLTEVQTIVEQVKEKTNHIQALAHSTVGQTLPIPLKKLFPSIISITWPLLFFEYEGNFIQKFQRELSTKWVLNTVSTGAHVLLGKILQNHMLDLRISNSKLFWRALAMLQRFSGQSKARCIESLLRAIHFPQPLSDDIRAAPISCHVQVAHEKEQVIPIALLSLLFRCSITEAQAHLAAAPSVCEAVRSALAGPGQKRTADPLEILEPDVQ

Consider `COc1ccc(C2CC(c3ccccc3)=NN2c2ccc(S(N)(=O)=O)cc2)cc1` (stereo unspecified), for which the Potency result in assay [1] is “inactive”. Also, in assay [2], the outcome was inactive. Further, the max response in assay [3] is -8.6%.

Regarding `CC(C)C(=O)Nc1ncc(-c2cc(C(F)F)nn2-c2c(Cl)cccc2Cl)s1`, the Potency in assay [1] is 27.4 µM (active). In addition, the result in assay [2] was inactive. In addition, the max response in assay [3] was 17%.

As to `CC(C)(C)COc1ccc(-n2cc(C(=O)O)cn2)cc1C#N`, the Potency result in assay [1] was “inactive”. Moreover, the call in assay [2] was inactive. The max response in assay [3] was 54.6%.

For the compound `O=c1cc(CN2CCOCC2)occ1OCCCCCSc1ccnc2cc(C(F)(F)F)ccc12`, in assay [1], the Potency result is “inactive”. Also, the outcome in assay [2] was inactive. Further, in assay [3], the max response is 18.6%.

On to `O=C(Nc1ccccc1-c1cn2c(CN3CCNCC3)csc2n1)c1cnc2ccccc2n1`, for which, in assay [1], the Potency result was “inactive”. Besides, the result in assay [2] was inactive. Besides, in assay [3], the Potency is 3.72 µM (active).

Consider `CC(C)(C)C(=O)Oc1ccc2c(c1)nc(NC(=O)c1cccc([N+](=O)[O-])c1)n2CCCO`, for which, in assay [2], the result was inactive. The max response in assay [3] was 2.9%.

For `CC(C)(C)c1cc(C(=O)O)c(NC(=O)Nc2ccc3[nH]ncc3c2)s1`, in assay [1], the Potency entry is “inactive”. For the same compound, the call in assay [2] was inactive. Besides, the max response in assay [3] is 39.1%.

For the compound `Clc1ccc(-c2nc3sccn3c2C=NOCc2ccc(Cl)c(Cl)c2)cc1`, in assay [1], the Potency result is “inactive”. The call in assay [2] was inactive. The max response in assay [3] was 17.5%.

In the case of `O=C(O)c1ccc(-c2cc3cccnc3c(-c3ccc4nonc4c3)n2)cc1`, the Potency entry in assay [1] was “inactive”. In assay [2], the result was inactive. Besides, the max response in assay [3] was 33.8%.

Consider `O=C(O)CCC1CCC(c2cc(F)ccc2F)(S(=O)(=O)c2ccc(Cl)cc2)CC1` (stereo unspecified), for which the Potency result in assay [1] is “inactive”. Moreover, the compound was called inactive in assay [2]. In addition, the max response in assay [3] is -21%.

With `CN(C)Cc1ccc(-c2nc3cccc4c3n2CCNC4=O)cc1`, the Potency in assay [1] was 13.7 µM (active). In addition, the outcome in assay [2] was inactive. Also, the max response in assay [3] was 13%.

Take `NC(CO)(CO)CCc1ccc(Sc2cccc(OCc3ccccc3)c2)cc1Cl`: the compound was called inactive in assay [2].

For `O=C1C(Cl)=C(NCCN2CCOCC2)C(=O)c2ncccc21`, in assay [1], the Potency is 6.88 µM (active). Besides, in assay [2], the compound was classed as inactive. The max response in assay [3] was -156%.

Take `CC(=O)Nc1ccc([C@H](C)C(=O)Nc2ncc(C(C)C)s2)cc1`: the result in assay [2] was inactive. Moreover, the max response in assay [3] is 12.4%.

As to `COc1cc2nc(-c3ccc(N4CCN(C)CC4)cc3)nc(NCCN3CCOCC3)c2cc1OC`, the Potency result in assay [1] is “inactive”. In assay [2], the outcome was inactive. Further, the Potency in assay [3] is 11.8 µM (active).

In the case of `COc1cc(Nc2ncc(F)c(Nc3ccc4c(n3)NC(=O)C(C)(C)O4)n2)cc(OC)c1OC`, the compound was classed as inactive in assay [2]. Also, the max response in assay [3] was 23.2%.

With `CN(C)C1CCN(C(=O)c2ccc(NC(=O)Nc3nc(N4CCOCC4)nc(N4CCOCC4)n3)cc2)CC1`, the outcome in assay [2] was inactive. The Potency in assay [3] was 23.5 µM (active).

For the compound `CC(C)(C(=O)NCC(F)(F)C(F)(F)F)C(=O)N[C@@H]1C(=O)Nc2ccccc2-c2ccccc21`, in assay [1], the Potency result was “inactive”. In assay [2], the result was inactive. Moreover, the max response in assay [3] is 8.7%.

Consider `NC(N)=Nc1nc(CSCC/C(N)=N/S(N)(=O)=O)cs1`, for which the compound was classed as inactive in assay [4], in assay [7] and in assay [8]. The Potency entry in assay [5] and in assay [6] was “inactive” in each case. For the same compound, the max response in assay [3] was 5.05% and 9.64%.

In the case of `CC(=O)CCCCn1c(=O)c2c(ncn2C)n(C)c1=O`, the compound was called inactive in assay [4], in assay [7] and in assay [8]. In addition, the Potency result in assay [5] and in assay [6] was “inactive” each time. Moreover, in assay [3], the max response was -1.45% and 1.03%.

As for `COc1cccc(-c2cc(=O)c3ccccc3o2)c1N`, the result in assay [4], in assay [7] and in assay [8] was inactive. Moreover, the Potency result in assay [5] is “inactive”.

Turning to `CC1(C)CCC2=C(O1)c1ccccc1C(=O)C2=O`, the outcome in assay [4] and in assay [7] was inactive. Further, the Potency entry in assay [5] and in assay [6] was “inactive” in each case. In addition, the Potency in assay [3] was 2.82 µM (active).

Turning to `Cc1cnc(C(=O)O)c[n+]1[O-]`, the max response in assay [3] was 8.17% and 2.06% and -4.26%.

As for `O=C(NCCN1CCOCC1)c1ccc(Cl)cc1`, the result in assay [4], in assay [7] and in assay [8] was inactive. Further, the Potency result in assay [5] and in assay [6] was “inactive” in each case. Also, in assay [3], the max response was -4.13% and 9.69% and 29.4%.

For `CCc1ccc(OCc2ccccc2C(=O)Nc2ccc3nc(C)cc(N)c3c2)cc1`, the Potency in assay [3] was 8.33 µM (active).

In the case of `OC[C@@H](O)[C@H](O)[C@H](O)[C@@H](O)CO`, the max response in assay [3] was 1.74% and -2.1%.

Take `C[N+](C)(C)CCCCCC[N+](C)(C)C`: the result in assay [4], in assay [7] and in assay [8] was inactive. The Potency result in assay [5] and in assay [6] was “inactive” in each case. Besides, the max response in assay [3] is 5.46% and 9.66% and 12.2%.

On to `CCN(CC)CCNC(=O)c1ccc(N)cc1`, for which the outcome in assay [4], in assay [7] and in assay [8] was inactive. The Potency result in assay [5] and in assay [6] was “inactive” throughout. In assay [3], the max response was 34.9%.

As to `CC(C)NCC(O)COc1cccc2[nH]ccc12` (stereo unspecified), in assay [4], the compound was called inactive. In addition, the Potency entry in assay [5] is “inactive”. In assay [3], the max response is 5.47% and 6.31%.

With `O=C(O)CCc1nc(-c2ccccc2)c(-c2ccccc2)o1`, the result in assay [4] was inactive. Also, in assay [6], the Potency entry was “inactive”. Further, the max response in assay [3] was 14.6% and 5.09%.
